PERK inh – block of dimerizer-induced PERK translation repression, primary screen, PERK inhibitor project, CHO PERK-DD cells, SEAP luminescence, HTS; CHO PERK-DD fusion, SEAP luminescence translation reporter; Eukaryotic translation initiation factor 2-alpha kinase 3 (Homo sapiens), Q9NZJ5; AID 1416, 2008; 220,000 compounds, 0.17% hits; inhibition, % at 5.6 µM;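 active = inhibition above the mean inhibition of all tested compounds plus 3 SD, set separately per screening campaign, cut at about 2.9% in these data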;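 also: PERK kinase domain activated by AP20187 dimerizer at 100 nM; 0% = DMSO with dimerizer and 100% = rapamycin at 8.4 µM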
MLLE-PAM2 inh – inhibitors of PABP1 MLLE–PAM2 peptide binding, primary screen, biochemical, fluorescence polarization, FITC-PAM2, GST-MLLE; Polyadenylate-binding protein 1 (Homo sapiens), P11940; inhibition, % at 20 µM; 360,000 compounds, 0.36% hits; in the data active = inhibition above about 35%, passing the limit was not always enough;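 also: plate controls were DMSO wells with GST-MLLE for no effect and wells lacking GST-MLLE protein for full effect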
Target sequence (P11940 whole entry, looked up): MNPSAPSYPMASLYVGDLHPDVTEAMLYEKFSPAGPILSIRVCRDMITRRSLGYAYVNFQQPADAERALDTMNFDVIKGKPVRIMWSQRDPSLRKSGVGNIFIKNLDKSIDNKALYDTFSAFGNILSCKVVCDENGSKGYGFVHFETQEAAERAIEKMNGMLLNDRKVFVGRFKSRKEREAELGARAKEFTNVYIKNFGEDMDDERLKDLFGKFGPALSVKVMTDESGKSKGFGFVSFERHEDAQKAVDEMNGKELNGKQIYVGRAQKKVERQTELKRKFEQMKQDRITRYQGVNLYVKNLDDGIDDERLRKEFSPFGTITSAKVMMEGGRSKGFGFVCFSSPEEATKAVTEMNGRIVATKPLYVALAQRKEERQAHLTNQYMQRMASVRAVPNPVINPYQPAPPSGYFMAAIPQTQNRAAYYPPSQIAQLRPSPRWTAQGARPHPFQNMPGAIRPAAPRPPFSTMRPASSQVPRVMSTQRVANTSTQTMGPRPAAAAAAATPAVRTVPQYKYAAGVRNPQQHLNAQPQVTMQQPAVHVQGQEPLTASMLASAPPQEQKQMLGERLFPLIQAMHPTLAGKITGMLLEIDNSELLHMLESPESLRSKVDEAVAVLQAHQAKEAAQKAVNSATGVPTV
GRK2 aptamer HTS – compounds blocking aptamer binding on GRK2 – biochemical, human GRK2, bead flow cytometry, HTS, primary screen; Beta-adrenergic receptor kinase 1 (Homo sapiens), P25098; FAM-aptamer displacement from GRK2; inhibition of aptamer binding, % at 10 µM; 330,000 compounds, 0.59% hits;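 active = inhibition of aptamer binding above 40%, roughly 3 SD of noise, on plates passing a quality check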;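 also: median bead fluorescence of bound FAM aptamer so fluorescent compounds give negative values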
PABP polyA inh – PABP poly(A) RNA binding inhibitors, primary screen, biochemical, fluorescence polarization, uHTS | inhibition, % at 35 µM | AID 2014, 2009 | 290,000 compounds, 1% hits;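 also: calls also rest on retests at 20 µM and on dose response follow-up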
eIF4H inh – human eIF4H binding inhibitors, primary screen, translation initiation inhibitor project, biochemical, uHTS, fluorescence polarization; Eukaryotic translation initiation factor 4H (Homo sapiens), Q15056; eIF4H fluorescence polarization binding assay; inhibition, % at 35 µM; 290,000 compounds, 0.94% hits;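 also: calls also rest on retests at 20 µM and on dose response follow-up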
GRK2 inh confirm – GRK2 aptamer-displacing inhibitors, retest, confirmation, biochemical, cherry pick 1, bead flow cytometry. shares compounds with GRK2 aptamer HTS. bead-bound GRK2, FAM-aptamer displacement. aptamer displacement, % at 10 µM. 2,000 compounds, 4% hits. AID 504451, 2011;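 active = aptamer displacement above 40%, near three times the noise of non-fluorescent compounds, on plates passing quality checks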;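 also: negative values mostly reflect intrinsic compound fluorescence rather than true enhancement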
Aptamer quench 1 – counter-screen for GRK2 aptamer inhibitors: fluorescent aptamer quenchers | fluorescence change (kMESF span), kMESF (concentration not given with the values) | shares compounds with GRK2 aptamer HTS | Fluorescent RNA aptamer beads, quenching, flow cytometry; stronger effect = higher value | 110 tested, under 10 active;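 active = compounds whose bead fluorescence drops by more than 37 kMESF across the dose range, marking them as dye quenchers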
FAM quench CP1 – quenches fluorescent RNA aptamer, GRK2 hit artifact; shares compounds with GRK2 aptamer HTS; Carboxyfluorescein RNA aptamer on beads, flow cytometry quenching; stronger effect = lower value; fluorescence response (% of DMSO), % at 10 µM; 2,000 tested, under 10 active;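 active = compounds that quench the bead-bound fluorescent RNA probe, cutting fluorescence to under half of the solvent control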;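 also: counterscreen run without GRK2 so only probe quenching by compound is measured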
GRK2 CP2 – GRK2 aptamer-displacing inhibitors, hit retest, confirmation, biochemical, cherry pick 2, bead flow cytometry. inhibition of aptamer binding, % at 10 µM. 360 tested, under 10 active. AID 504782, 2011. bead-bound GRK2, FAM-aptamer displacement. shares compounds with GRK2 aptamer HTS;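 active = inhibition of aptamer binding above 40%, about triple the noise seen with nonglowing compounds, on plates passing quality control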;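 also: negative values mostly come from compounds that fluoresce themselves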
FAM quench CP2 – aptamer fluorescence quenching in GRK2 counter-screen. shares compounds with GRK2 aptamer HTS. carboxyfluorescein RNA aptamer beads, flow cytometry quenching; stronger effect = lower value. fluorescence response vs DMSO, % at 10 µM. 360 tested, under 10 active. AID 588494;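 active = response vs DMSO under 50%, meaning signal dropped by over half, treated as fluorescence quencher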;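 also: labelled aptamer on streptavidin beads without GRK2 as a quench counter-screen; 100% = bead fluorescence of DMSO wells and lower means quenching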
Starred values were filed as active, the others as inactive; i = inactive; ? = inconclusive; / = not tested or not shown; + = active, no number. A selection: hits, their analogues and other compounds. The true share with any hit is near 1.9%. Unless noted, no rule for the calls is given here.

SMILES | PERK inh | MLLE-PAM2 inh | GRK2 aptamer HTS | PABP polyA inh | eIF4H inh | GRK2 inh confirm | FAM quench CP1 | others
CCCCC(=O)Nc1nnc(CCc2ccccc2)s1 | / | 0 | 99* | -4 | -13 | 0 | 97
Cc1nc(Nc2cccc(C(C)O)c2)c2nnn(Cc3ccccc3F)c2n1 (stereo not drawn) | -1 | 10 | 1 | 12 | 1 | / | /
O=C1/C(=C/Nc2ccc3c(c2)OCO3)CCc2ccccc21 | 0 | -113 | 0 | 12 | 2 | / | /
CC1=CC(C)(C)N(C(=O)c2ccccc2)c2ccccc21 | 1 | 2 | 1 | 0 | -10 | / | /
CCC(C)c1ccc(NC(=O)N2CCN(C(=O)C3CCCO3)CC2)cc1 (stereo not drawn) | / | -1 | 0 | 0 | -5 | / | /
O=C(CCc1n[nH]c(=O)[nH]c1=O)N/N=C/c1ccco1 | 1 | -1 | 44* | + | 77* | 25 | 96
Cc1cc([N+](=O)[O-])nn1CC(=O)N/N=C/c1ccccc1O | 0 | 12 | 0 | -5 | 15 | / | /
COc1ccccc1C(=O)NC(=O)COC(=O)c1nc(Cl)ccc1Cl | / | 5 | 13 | / | / | / | /
COc1ccc(CCNC(=O)C2(C)CCC(=O)N2Cc2ccc(C)cc2)cc1OC (stereo not drawn) | / | 16 | 2 | 1 | -8 | -1 | 85
Cc1ccc2cc(CN(C(=O)c3ccco3)c3ccccc3C)c(=O)[nH]c2c1 | 0 | 10 | 76* | -5 | 1 | -3 | 98
O=C(Nc1ccc2c(c1)nc1n2CCOC1)c1ccco1 | 1 | 12 | 0 | -6 | -5 | / | /
COc1ccc(-n2c(C)cc(C(=O)CSc3nnc(-c4ccoc4C)n3C)c2C)cc1 | -1 | -7 | 91* | 8 | 4 | 2 | 100
O=C(COC(=O)/C=C/c1ccco1)Nc1ncc(Cl)cc1Cl | 2 | 5 | 60* | 59* | 79* | 10 | 100
O=C(O)C1Nc2c(O)cc(Cl)c([N+](=O)[O-])c2C2C=CCC12 (stereo not drawn) | 1 | 19 | 69* | 5.4* | ? | 68* | 95 | Aptamer quench 1=-0.6
COCCSc1nnc(NC(=O)CS(=O)(=O)c2ccc(C)cc2)s1 | / | -3 | 0 | -5 | -7 | / | /
CC(=O)c1ccc(NC(=O)C2Cc3ccccc3CN2C(=O)c2ccccc2)cc1 (stereo not drawn) | 1 | -7 | 1 | -1 | 2 | / | /
O=c1[nH]c(=S)[nH]c2nccnc12 | / | 21 | / | / | / | / | /
CCCN(CC(=O)Nc1ccccc1OC)C(=O)c1ccc(S(=O)(=O)Nc2ccccc2)cc1 | / | 2 | 3 | / | / | / | /
CC(NC(=O)c1cccc(S(=O)(=O)N2CCN(C)CC2)c1)c1ccc(Cl)cc1Cl (stereo not drawn) | / | -17 | 75* | / | / | -3 | 97
Cc1ccccc1CSCC(=O)c1c(N)n(CC(C)C)c(=O)n(C)c1=O | -1 | 11 | 1 | 9 | -7 | / | /
CC(Cl)C(=O)Nc1ncc(C(F)(F)F)cc1Cl (stereo not drawn) | 2 | 8 | 52* | 21 | -4 | -1 | 101
COC(=O)c1ccc(Oc2nc(NC(C)(C)C)nc(N3CCOCC3)n2)cc1 | 1 | / | 0 | 1 | 3 | / | /
COc1ccc(CN2CCNC(=O)C2CC(=O)NCc2csc(C)n2)c(F)c1 (stereo not drawn) | / | 12 | 0 | 14 | 4 | / | /
CC(/C=N/n1c(-c2ccc(C)cc2)n[nH]c1=S)=C\c1ccco1 | 1 | -52 | 3 | 13 | 42 | / | /
CC1Cc2nc(SCC(=O)N3CCCC3)n(C)c(=O)c2S1 (stereo not drawn) | 2 | 5 | 100* | 2 | 1 | -1 | 96
SMILES | PERK inh | MLLE-PAM2 inh | GRK2 aptamer HTS | PABP polyA inh | eIF4H inh | GRK2 inh confirm | FAM quench CP1 | others
Oc1ccc(CN2CCN(c3ccccc3)CC2)c2cccnc12 | 0 | 20 | 4 | 1 | 1 | / | /
C=CCN(c1ccccc1)S(=O)(=O)c1cccc(C(=O)NNC(=O)c2ccccc2O)c1 | / | -1 | 3 | / | / | / | /
O=C(Oc1ccc(Cl)c2cccnc12)N1CCCCC1 | -1 | -5 | 0 | 2 | 1 | / | /
Cc1ccccc1S(=O)(=O)N1C[C@H]2[C@H]3C(=O)N(c4ccccc4)C(=O)[C@H]3CC(=O)[C@H]2[C@@H]1c1ccc(Cl)cc1 | / | 2 | / | / | / | / | /
CC1=C(C(=O)OCc2ccc(C)cc2)C(c2ccc(O)c([N+](=O)[O-])c2)NC(=O)N1 (stereo not drawn) | 1 | 12 | 3 | 13 | -1 | / | /
Cc1cc(C)c(OCC(=O)NCC2CCCO2)c(C)c1 (stereo not drawn) | 1 | 1 | 3 | -4 | 3 | / | /
CC(=O)Nc1ccc(C(=O)OCC(=O)c2cccc([N+](=O)[O-])c2)cc1 | 0 | -7 | 0 | 16 | 26 | / | /
Fc1ccc2cc(-c3ccccc3F)ncc2c1 | / | 8 | 100* | / | / | / | / | GRK2 CP2=-33;FAM quench CP2=103
CC(C)Cn1c(N)c(C(=O)CSc2ccccc2)c(=O)n(C)c1=O | -1 | 5 | 47* | 24 | -4 | -3 | 97
Cc1nn(C)c(C)c1C(C)NC(=O)c1cc(COc2cncc(Cl)c2)on1 (stereo not drawn) | / | 0 | 83* | 1 | -8 | 3 | 97
C[n+]1ccccc1/C=C/c1ccc(F)c(F)c1 | / | -125 | 0 | / | / | / | /
COc1cc(C(C)=NNC(=O)c2ccncc2)ccc1O | / | -9 | / | / | / | / | /
COc1ccc(CCNS(=O)(=O)c2ccc3c(c2)CCCC3)cc1OC | / | 6 | 42* | / | / | / | / | GRK2 CP2=18;FAM quench CP2=101
CCOC(=O)c1oc2c(O)c(O)ccc2c(=O)c1-c1nncn1-c1ccccc1 | 1 | 7 | 0 | 5 | 8 | / | /
CCSc1nc(N2CCOCC2)c2c(c1C#N)CC(C)(C)N(C)C2 | -2 | 15 | 0 | 110 | 96 | / | /
